JMJD2A Tudor: blocks the human JMJD2A Tudor domain; AlphaScreen JMJD2A-Tudor / H3K4me3 peptide binding; O75164; Potency, µM (doses to about 114 µM), inactives show at the top dose activity change, negative = inhibition, actives largely listed as inhibitors; AID 504339; 4.4% of 390,000 active; note: % is set by controls: 0 for no effect and ±100 for the full control effect; nearly all actives have a fitted effect of over 50% in size
ALOX12 inh: ALOX12 (human) lipoxygenase inhibition; P18054; purified 12hLO, xylenol orange hydroperoxide absorbance; 1.1% of 580,000 active; Potency, µM (titrated, usually from 108 µM), without a hit: at the top dose activity change, negative = inhibition, actives largely listed as inhibitors; note: % is set by controls: 0 for no effect and ±100 for the full control effect
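Purified human 12hLO (150 nM final) in 25 mM Hepes, 0.01% Triton X-100, pH 7.0 was preincubated 15 min at room temperature with compound. Then 40 uM arachidonic acid was added, 30 min. Hydroperoxide was read by Fe-XO absorbance ratio 573/405 nm.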
BAZ2B inh: blocks human BAZ2B. AlphaScreen BAZ2B-H3K14Ac peptide displacement. Q9UIF8. Potency, µM (titrated, usually from 114 µM), for the others: at the top dose activity change, negative = inhibition, hits mostly inhibitors. 4.4% of 360,000 active. AID 504333; note: % is set by controls: 0 for no effect and ±100 for the full control effect; nearly all actives have a fitted effect of over 60% in size
Target sequence (Q9UIF8 whole entry, looked up): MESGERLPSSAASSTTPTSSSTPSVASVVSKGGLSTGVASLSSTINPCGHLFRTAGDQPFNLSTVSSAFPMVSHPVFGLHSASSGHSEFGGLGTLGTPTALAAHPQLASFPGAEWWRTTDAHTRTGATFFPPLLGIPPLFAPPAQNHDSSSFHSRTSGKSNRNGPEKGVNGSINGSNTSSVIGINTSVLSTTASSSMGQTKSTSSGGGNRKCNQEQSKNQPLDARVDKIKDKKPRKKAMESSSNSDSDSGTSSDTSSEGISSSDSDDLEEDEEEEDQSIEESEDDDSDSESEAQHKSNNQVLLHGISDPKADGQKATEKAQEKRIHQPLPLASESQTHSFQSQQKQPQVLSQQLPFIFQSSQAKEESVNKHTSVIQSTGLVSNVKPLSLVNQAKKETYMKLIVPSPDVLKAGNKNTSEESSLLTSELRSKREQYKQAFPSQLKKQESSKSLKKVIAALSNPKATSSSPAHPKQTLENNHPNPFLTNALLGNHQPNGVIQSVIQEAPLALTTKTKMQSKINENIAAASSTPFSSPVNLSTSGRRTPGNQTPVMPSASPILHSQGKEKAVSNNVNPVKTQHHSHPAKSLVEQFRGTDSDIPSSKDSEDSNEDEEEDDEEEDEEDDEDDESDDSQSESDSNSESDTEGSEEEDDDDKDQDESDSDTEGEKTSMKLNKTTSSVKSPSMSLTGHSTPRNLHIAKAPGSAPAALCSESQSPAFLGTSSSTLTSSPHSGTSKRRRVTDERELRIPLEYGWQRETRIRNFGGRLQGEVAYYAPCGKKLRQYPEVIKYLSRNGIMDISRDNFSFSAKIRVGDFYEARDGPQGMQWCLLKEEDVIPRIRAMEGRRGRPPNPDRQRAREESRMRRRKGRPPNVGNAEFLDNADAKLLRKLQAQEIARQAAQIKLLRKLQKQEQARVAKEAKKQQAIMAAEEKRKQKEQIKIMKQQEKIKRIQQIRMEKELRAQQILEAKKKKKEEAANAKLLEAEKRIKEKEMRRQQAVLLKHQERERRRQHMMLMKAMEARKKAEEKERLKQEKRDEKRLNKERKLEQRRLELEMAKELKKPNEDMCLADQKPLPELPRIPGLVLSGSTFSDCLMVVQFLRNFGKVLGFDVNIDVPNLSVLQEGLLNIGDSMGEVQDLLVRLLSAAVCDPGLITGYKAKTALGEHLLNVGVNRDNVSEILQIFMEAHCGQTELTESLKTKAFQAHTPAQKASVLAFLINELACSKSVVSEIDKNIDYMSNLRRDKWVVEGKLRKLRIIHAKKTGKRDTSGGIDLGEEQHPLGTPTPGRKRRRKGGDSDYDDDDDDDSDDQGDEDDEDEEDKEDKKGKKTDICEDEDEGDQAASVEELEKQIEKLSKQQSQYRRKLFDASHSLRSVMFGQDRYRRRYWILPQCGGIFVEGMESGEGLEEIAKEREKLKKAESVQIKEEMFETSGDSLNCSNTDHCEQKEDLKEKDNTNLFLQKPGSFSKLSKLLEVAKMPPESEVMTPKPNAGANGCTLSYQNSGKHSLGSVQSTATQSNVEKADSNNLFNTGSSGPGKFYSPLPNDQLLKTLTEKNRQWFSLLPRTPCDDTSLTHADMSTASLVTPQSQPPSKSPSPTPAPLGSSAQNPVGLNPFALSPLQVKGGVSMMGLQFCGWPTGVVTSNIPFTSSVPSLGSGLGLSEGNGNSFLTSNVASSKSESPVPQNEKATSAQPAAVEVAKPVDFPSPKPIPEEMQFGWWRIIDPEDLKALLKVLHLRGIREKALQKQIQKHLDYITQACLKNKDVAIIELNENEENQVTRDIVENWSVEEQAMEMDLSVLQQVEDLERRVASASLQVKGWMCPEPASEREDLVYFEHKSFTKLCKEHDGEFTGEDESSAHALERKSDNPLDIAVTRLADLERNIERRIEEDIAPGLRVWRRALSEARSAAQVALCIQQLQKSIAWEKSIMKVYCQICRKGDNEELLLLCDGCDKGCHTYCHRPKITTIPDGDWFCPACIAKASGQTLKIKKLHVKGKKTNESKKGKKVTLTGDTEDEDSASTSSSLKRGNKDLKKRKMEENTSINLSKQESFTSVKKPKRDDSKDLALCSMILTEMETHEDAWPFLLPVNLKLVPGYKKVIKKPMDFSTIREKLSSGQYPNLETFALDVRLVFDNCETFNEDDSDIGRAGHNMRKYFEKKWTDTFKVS
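AlphaScreen luminescence quantifies BAZ2B engagement of H3K14Ac peptide; the protein and biotinylated peptide are both at 50 nM final, buffer PBS pH 7.4 with 0.01% Tween-20, all steps at room temperature.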
PLK1 PBD block: PLK1 (human) polo-box domain binding inhibition; Plk1 PBD binding of FITC phosphopeptide, fluorescence polarization; Potency, µM, for inactives: max response, negative = inhibition, actives largely listed as inhibitors; 2.8% of 360,000 active; AID 720504; note: series mostly up to about 57 µM; % is set by controls: 0 for no effect and ±100 for the full control effect; nearly all actives have a fitted effect of over 65% in size
HP1b binding inh: blocks HP1-beta chromodomain binding to methylated histone tails. P83916. AID 540317. AlphaScreen HP1-beta / biotin-H3K9me3 peptide binding. Potency, µM (top dose mostly 114 µM), without a hit: at the highest dose activity change, negative = inhibition, usual class: inhibitors. 0.56% of 390,000 active; note: nearly all actives have a fitted effect of over 70% in size
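AlphaScreen: HP1-beta (50 nM) preformed 30 min with biotin-H3(1-18)K9me3 peptide (50 nM) in PBS pH 7.4, 0.01% Tween-20. Compound added for 30 min at RT, then streptavidin donor/nickel chelate acceptor beads (10 ug/mL) for 30 min.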
G9a block: inhibitors of human histone lysine methyltransferase G9a; Q96KQ7; G9a H3K9 monomethylation, AlphaScreen, 2 h; Potency, µM (highest dose often 102 µM), for inactives: at the highest dose activity, negative = inhibition, actives largely listed as inhibitors; 8.8% of 350,000 active; AID 504332; note: % is set by controls: 0 for no effect and ±100 for the full control effect; nearly all actives have a fitted effect of over 75% in size
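AlphaScreen detection with an anti-monomethyl H3K9 antibody quantified product after a 2 h room-temperature reaction containing 500 nM biotinylated H3K9 peptide, 20 µM SAM and 20 nM enzyme, which had been preincubated 15 min with compound.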
Numbers without * were called inactive; ? = inconclusive; . = no result given; ! = a repeat was not active; [ ] = dose if it differs, or a comment. Most compounds without a hit are left out; they make up all but 9% or so of the library. Calls come from the whole dose curve; as a rule, active = well fitted curve in the direction sought with a large enough effect; inconclusive = small, poorly fitted or top-dose-only effect, or another doubt; inactive = no such curve, though single readings can be large; an effect the other way counts as inactive or inconclusive. Potency is the fitted concentration of half-maximal effect.

SMILES	JMJD2A Tudor	ALOX12 inh	BAZ2B inh	PLK1 PBD block	HP1b binding inh	G9a block
CC(C)(C)NC(=O)C(c1ccc(F)cc1)N(CCc1ccccc1)C(=O)c1ccn[nH]1 (stereo not drawn)	28µM*	0%	-18%	27µM*	-17%	25%[12.7 µM]
O=C(NCCCN1CCCC1)[C@H](CSCc1ccccc1)N1Cc2ccccc2C1=O	-15%	7%	-1%	-20%	31%	?
Nc1c2c(nc3ccc(Br)cc13)N(C1CCCCC1)CC2	.	.	16µM*	.	.	3.5µM*
Cc1c(C(=O)O)sc2nc(CSc3nnc(-c4ccc(F)cc4)n3C)[nH]c(=O)c12	?	-10%	?	-18%	3%	35µM*
O=C(NC1C[C@H]2CC[C@@H](C1)N2C(=O)c1ccc(Cl)s1)c1ccncc1 (stereo partly drawn)	.	12%	.	.	.	.
Cc1ccc(C)c(-c2[nH]ncc2CN2CCCC(O)(CN(C)C)C2)c1 (stereo not drawn)	.	99%	.	.	.	.
CC1CCC(C(C)C)C(OC(=O)COC(=O)c2ccc(=O)[nH]c2)C1 (stereo not drawn)	-14%	-5%	-10%	-4%	17%	-43%
COc1ccc(-c2nc(N)nc(C(F)(F)F)c2-c2csc(C)n2)c(O)c1	-16%	-16%	-7%	-3%	42%	.
C=CCc1ccc(OCCOCCNCCCC)c(OC)c1	4µM*	?	50µM*	-6%	?	?
Cn1c(-c2csc(-c3cccc(C(F)(F)F)c3)n2)n[nH]c1=S	-15%	-10%	-4%	-5%	24%	?
O=C(/C=C/c1ccc(F)cc1)NC(=S)Nc1ccccc1O	-18%	-14%	-21%	-9%	28%	-12%
CC(=O)N1c2ccccc2Sc2ccc3ccccc3c21	.	9%	.	3%	.	.
C#CCSc1nc2sc3c(c2c(=O)n1-c1cccc(OC)c1)CCN(C(C)=O)C3	89µM*	-19%	?	.	-3%	?
Fc1ccccc1CNC1(Cc2cc(COc3ccccc3)on2)COC1	.	35%[176 µM]	.	.	.	.
Cc1ccc(S(=O)(=O)NN2C(=O)/C(=C/c3ccc(C(=O)O)cc3)SC2=S)cc1	?	?	-32%	-8%	17%	-5%
NS(=O)(=O)c1ccc(NC(=S)NCc2ccco2)cc1	-29%	?	?	27µM*	?	3.2µM*
CCc1sc(/C=C(/C#N)C(N)=S)cc1[N+](=O)[O-]	?	?	?	5.3µM*	?	13µM*
O=C(NCCc1ccc2c(c1)OCCO2)c1ccc([N+](=O)[O-])cc1Cl	-21%	-19%	-8%	-7%	12%	10%
COC(=O)c1c(NC(=O)C2COc3ccccc3O2)sc2c1CCN(C(C)=O)C2 (stereo not drawn)	-36%	-19%	-35%	8%	5%	-50%[59 µM]
CC1CCN(C(=O)CSc2nnc(Cc3cccn3C)n2CCc2ccccc2)CC1	?	269%	-36%	-12%	9%	45µM*
Cc1cccc(OCc2cc(-c3ccccc3)no2)c1C	197%	14%	208%	-7%	205%	399%
COCc1cc(=O)n2[nH]c(SC)nc2n1	-21%	0%	9%	3%	19%	-2%[12.7 µM]
CCOc1ccc(CN2CCN(Cc3ccc4c(c3)c3ccccc3n4CC)CC2)cc1	22µM*	?	10µM*	.	?	4.5µM*
O=C(Cn1ncc2ccc(Cl)cc21)NCc1ccc(F)cc1	-22%	-14%	-3%	.	56%	-34%[59 µM]
O=C(COc1ncnc2ccc(Br)cc12)Nc1ccc(N2CCOCC2)cc1	-14%	-15%	-1%	0%	9%	17%
SMILES	JMJD2A Tudor	ALOX12 inh	BAZ2B inh	PLK1 PBD block	HP1b binding inh	G9a block
CCNc1nc(NC(N)=S)nc(NC(C)(C)C)n1	-5%	?	1%	27µM*	?	3.5µM*
CCS(=O)(=O)N1CCc2n[nH]c(=O)n2CC1	.	12%	.	.	.	.
O=C(CCc1ccccc1)N1CCC(Oc2ncccc2C(=O)N2CCCCC2)C1 (stereo not drawn)	.	28%	.	.	.	.
O=C(NC1CC1)C1CCN(S(=O)(=O)c2ccc(Cl)cc2)CC1	-5%	-12%	5%	-1%	35%	-4%
CC(C)C[C@@H](CNCC(=O)[C@H](Cc1c[nH]c2ccccc12)NC(=O)c1[nH]cnc1C(=O)N[C@@H](C)CN)NC(=O)c1nc[nH]c1C(=O)N[C@@H](C)C(=O)O	50µM*	?	.	-18%	27%	.
CCCCN(CC)C(=O)Cn1ncc2c1-c1cc(C)ccc1OC2	2%	37%	-4%	2%	40%	14%
Cc1ccc(-c2ccc(CCC(=O)O)n2-c2cccc(C)c2C)cc1	35µM*	-19%	45µM*	.	-24%	14µM*
c1ccc(CSc2nnc(SCc3ccccn3)s2)nc1	-6%	-9%	5%	0%	24%	-10%[2.33 µM]
Cc1ccc(CNS(=O)(=O)c2ccc(CN3C(=O)c4cccnc4C3=O)cc2)o1	-11%	-4%	79µM*	-19%	22%	-6%[0.0925 µM]
CCC(CC)c1nnc(NC(=O)C2CC(=O)N(CCc3ccc(F)cc3)C2)s1 (stereo not drawn)	-19%	?	?	24µM*	?	3.2µM*
CCN(CC)c1ccc(NC(=O)c2cc3c(OC)cccc3[nH]2)cc1	16µM*	0%	20µM*	-7%	45µM*	8.9µM*
Cn1c(SCC(=O)N2CCN(Cc3ccccc3)CC2)nnc1-c1ccncc1	-10%	10%	-1%	-7%	30%	11µM*
CCCS(=O)(=O)NC(=O)C1(C)CCN1C(=O)Cc1ccc(-c2ccccc2)cc1 (stereo not drawn)	.	?	.	1%	.	.
CC(=O)c1cccc(NC(=O)N2CCCC2C(=O)Nc2ccc3c(c2)OCO3)c1 (stereo not drawn)	-20%	-10%	-23%	30µM*	2%	8%
CNc1ccccc1C(C)(C)c1cc(-c2cc(C)cc(C)c2)no1	-1%	-29%	-33%	-3%	23%	7%[59 µM]
O=C(c1ccccc1)N1CCC2(CC1)NCc1ccccc1NC2=O	.	0%[6.33 µM]	.	.	.	.
CN(C(=S)Nc1ccc(Oc2ccccc2)cc1)C1CCCCC1	-19%	?	?	-17%	14%	-9%[59 µM]
Cc1ccccc1CC(=O)Nc1cc(C(C)(C)C)on1	-3%	5µM*	-1%	-13%	31%	50%
O=C(CSc1nc(-c2ccccc2)no1)N1CCN(c2ccccc2F)CC1	20µM*	-25%	9%	.	35%	5%[59 µM]
O=C(O)CC1S/C(=N/N=C/c2ccc(-c3ccccc3[N+](=O)[O-])o2)NC1=O (stereo not drawn)	?	0%	50µM*	-20%	4%	-42%[2.33 µM]
CN(C(=O)Cc1cccc2ccccc12)c1nc2ccccc2o1	.	-13%	.	.	.	.
N#Cc1c(SCC(=O)Nc2ccccc2C(F)(F)F)sc2c(O)cc(=O)[nH]c12	-14%	-7%	-24%	-17%	14%	-15%[59 µM]
COc1ccc(OC)c(Nc2nc(-c3sc(NC(=O)c4ccccc4)nc3C)cs2)c1	.	.	-34%	.	.	31%[12.7 µM]
